Screening data: PubChem, University of Kansas High Throughput Screening Laboratory
mHTT-CaM PPI inh = mHTT-calmodulin interaction abrogation; P42858; AlphaScreen His-mHTT/GST-CaM binding, luminescence; inhibition, % at 15 µM; 190,000 tested, 3.6% active; AID 1671202;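 also: 0% = both proteins with DMSO and 100% = one protein alone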
Pf apPOL inh = Pf-apPOL DNA polymerase inhibition; Recombinant Pf-apPOL, molecular beacon fluorescence, 1.5 h; inhibition, % at 10 µM; 210,000 tested, 0.25% active
Numbers without * were called inactive; i = inactive; nt = no result given. Shown are actives, neighbours in structure and some others; about 3.5% of the full set was active somewhere. Rule as the data show it: active = inhibition above about 50%; inactive = the rest.

SMILES	mHTT-CaM PPI inh	Pf apPOL inh
CCC(C)NC(=O)c1cn(-c2cccc(F)c2)nn1 (centres undefined)	-6.3	-1.2
O=C1N=C(c2ccccc2)S/C1=C\c1cccs1	62.0*	-11.2
COc1cc(C=Nc2ccc(C)c(C)c2)ccc1O	19.0	2.9
Cc1ccc(C(=CC=C(C#N)C#N)N2CCN(c3ccc(Cl)c(Cl)c3)CC2)cc1	nt	-6.1
COc1ccc(CCNc2nc3c(c(=O)n(C)c(=O)n3C)n2Cc2ccccc2F)cc1OC	3.0	-4.5
Cc1ccc(Sc2c(C)nn(C(=O)Cc3ccccc3)c2C)cc1	-19.0	-5.0
COc1ccccc1CNC(=O)CN1C(=O)C2CCCN2C(=O)c2cc(F)ccc21 (centres undefined)	-1.8	-4.6
COc1ccc(-c2cc3nc4c(c(=O)n3[nH]2)CN(C(C)=O)CC4)cc1	1.7	5.0
O=C(NCc1ccccc1)Nc1cccc(-c2ccc(N3CCCC3)nn2)c1	84.6*	-51.6
CC(=O)c1cccc(NC(=O)c2c[nH]c(=O)n(-c3ccc(F)cc3)c2=O)c1	-15.5	-3.1
CCn1cnc2ccc(-c3noc(Cc4ccc(Cl)cc4)n3)cc21	24.6	-1.7
COc1ccc(NC(=O)c2ccc(N3C(=O)CCC3=O)cc2)c([N+](=O)[O-])c1	-18.4	-3.1
CCOc1ccc(NC(=O)N2CCCC(c3cccc(C(=O)N4CCOCC4)c3)C2)cc1 (centres undefined)	0.8	-2.3
CCOc1cccc(CNC(=O)C2CCN(c3cncnc3N3CCN(C)CC3)CC2)c1	19.9	-1.2
COc1cc([N+](=O)[O-])ccc1O	-4.8	nt
COc1ccc(C(NC(=O)CCc2ccccc2)c2ccc3cccnc3c2O)cc1OC (centres undefined)	100.0*	-3.5
Cc1ccnc(SCc2cc(=O)c(OC(=O)Cc3ccc([N+](=O)[O-])cc3)co2)n1	87.6*	0.4
Cc1ccc(-n2[nH]c(C)c(C=Nc3ccc(C(=O)N(C)C)cc3)c2=O)cc1C	6.0	-1.4
O=C(Cc1ccc(Cl)cc1)NCc1cccnc1	-1.8	9.8
COc1ccc(C)cc1S(=O)(=O)n1nnc2cc(Cl)ccc21	100.0*	4.4
CC(C)C1C(=O)N(Cc2cn(Cc3ccco3)nn2)CCS(=O)(=O)N1Cc1ccc(-c2ccccc2)cc1 (centres undefined)	72.9*	-1.4
CCOc1cc(/C=C2/C(=O)ON=C2C)ccc1OCc1cccc(Cl)c1	99.0*	-5.6
CCC(C)NS(=O)(=O)c1ccc2[nH]c3c(c2c1)CCCC3 (centres undefined)	27.4	-2.1
CCC1=NN(C(=O)Cc2ccc(OC)cc2)C(O)(C(F)(F)F)C1 (centres undefined)	-9.0	2.4
COc1ccccc1OCCCn1c(C2CCCO2)nc2ccccc21 (centres undefined)	0.1	-10.3
SMILES	mHTT-CaM PPI inh	Pf apPOL inh
COc1cc(OC)c(OC)cc1CNc1ccc(Br)cc1C	76.2*	-1.7
Oc1ccc(/C=N\Nc2nncn2/N=C\c2ccc(O)c(O)c2)cc1O	i	nt
O=C1N(Cc2ccccc2F)c2ccccc2C12OCCCO2	-28.0	-6.9
CCCCNC(=O)CCC(=O)N1CCCn2nc(-c3cn(C)c4ccccc34)cc21	22.1	1.8
Cc1ccc2sc(N(CCCn3ccnc3)C(=O)c3ccc4c(c3)OCCO4)nc2c1C	58.4*	-5.7
O=C(NCC#CCN1CCc2ccccc2C1)c1cc2ccccc2[nH]1	28.4	-6.5
O=C1c2ccccc2C(=O)C1C1(C2C(=O)c3ccccc3C2=O)C(=O)Nc2ccccc21	14.0	-6.7
CCCOc1ccc(OCCSc2nc(N)cc(=O)[nH]2)cc1	0.3	2.9
CCN(CC)Cc1c(O)c(CN(CC)CC)c2oc(-c3ccccc3)cc(=O)c2c1O	100.3*	5.0
Cc1cc(Br)cc2sc(N)nc12	-9.1	-4.2
Cc1cc(NC(=O)c2ccc(-n3ccnc3)nn2)no1	53.6*	17.1
COc1nn(C)cc1C(=O)NCC(=O)Nc1cccc(NS(C)(=O)=O)c1	-14.9	-7.6
COc1cccc(-c2noc(C3CCCN3C(=O)NCc3ccc(C)cc3)n2)c1 (centres undefined)	19.0	1.1
COc1ccccc1NC1=CC(=NS(=O)(=O)c2cccs2)c2ccccc2C1=O	91.0*	-14.9
O=C1CCCC(=O)N1c1ccc(NC2CCCc3ccccc32)c([N+](=O)[O-])c1 (centres undefined)	63.0*	-19.3
CCn1nc(-c2ccccn2)nc2c(=O)n(C)c(=O)nc1-2	84.0*	5.5
CSc1cccc(NC(=O)C(=O)NCCc2ccsc2)c1	-2.1	-1.6
CCCNc1nc(C)nc2c1c(C)nn2-c1ccc(C)cc1	-17.2	7.8
CC(=O)NC1CCN(Cc2ccccc2Cl)CC1CO (centres undefined)	1.9	-1.1
CN1C(=O)c2ccccc2C(C(=O)Nc2ccc(F)c(Cl)c2)C1c1cccs1 (centres undefined)	-3.0	-6.0
O=C(C1CCCCC1)N1CCCC(c2ccnc(Nc3cccc(F)c3)n2)C1 (centres undefined)	72.2*	-2.7
CNC(=O)C1CCN(c2cnn(Cc3ccccc3)c(=O)c2)CC1	-11.6	-2.4
Cc1nc2ccc3nc(NC(=O)c4ccccc4[N+](=O)[O-])sc3c2s1	29.9	2.9
COc1cc(/C=C2\C(=O)NN(c3ccccc3)C2=O)cc(Cl)c1OC	28.0	-0.6
